Assay outcomes (PubChem BioAssay)
Many of the other results were omitted from the sample, so hits are more common in it than they were.
ST2 IL33 inh = inhibitors of human ST2 (IL1RL1) binding to IL-33, primary screen, biochemical, AlphaLISA; inhibition, % for hits at 17 µM; Interleukin-1 receptor-like 1 (Homo sapiens), Q01638; 2.3% of 78,000 active; AlphaLISA ST2-Fc/biotin-IL-33 interaction, 1 h; in the data active means inhibition above about 30%
Target sequence (Q01638 whole entry, looked up): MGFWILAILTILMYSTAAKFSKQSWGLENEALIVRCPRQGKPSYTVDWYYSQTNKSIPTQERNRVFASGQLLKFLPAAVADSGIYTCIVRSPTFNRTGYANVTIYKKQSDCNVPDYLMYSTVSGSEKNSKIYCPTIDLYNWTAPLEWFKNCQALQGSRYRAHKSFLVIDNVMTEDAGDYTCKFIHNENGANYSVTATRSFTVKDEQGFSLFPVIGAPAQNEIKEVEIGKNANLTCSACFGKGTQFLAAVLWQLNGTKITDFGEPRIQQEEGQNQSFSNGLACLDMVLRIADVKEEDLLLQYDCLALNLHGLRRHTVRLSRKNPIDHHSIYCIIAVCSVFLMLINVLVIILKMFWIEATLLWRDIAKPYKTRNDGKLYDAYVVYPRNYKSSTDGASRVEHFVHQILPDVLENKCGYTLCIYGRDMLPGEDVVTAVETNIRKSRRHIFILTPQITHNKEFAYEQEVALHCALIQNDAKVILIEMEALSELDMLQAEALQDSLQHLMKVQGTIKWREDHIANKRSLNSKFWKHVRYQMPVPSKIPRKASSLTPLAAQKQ
Starred values were filed as active, the others as inactive; i = inactive.

SMILES | ST2 IL33 inh
O=C1CCCC2=C1C(c1ccc(OCc3ccc(C(=O)O)cc3)c(Cl)c1)C1=C(CCCC1=O)O2 | i
O=c1/c(=C/c2ccc(OCc3ccccc3)cc2)sc2nc(-c3cccnc3)nn12 | i
Cc1nc2ccccc2c2c1C(=O)N(c1ccc(F)cc1F)C2=O | i
CCCCN1C(=O)CSc2c(c(C)nn2-c2ccccc2)C1C(=O)NC1CCCC1 (stereo not drawn) | i
Cn1c(CN2CCCC(CCC(=O)NCc3ccccc3F)C2)nc2ccccc21 (stereo not drawn) | i
COc1ccccc1CN1CCCC(CN(CCN(C)C)C(=O)c2ccccn2)C1 (stereo not drawn) | i
C(=C\c1cc(/C=C/c2ccccc2)ncn1)/c1ccccc1 | i
COc1ccc(/C=C2/C(=O)c3ccc(C(=O)O)cc3C2=O)cc1OC | i
CCOc1cccc(C(Nc2ccccn2)c2ccc3ccc(C)nc3c2O)c1O (stereo not drawn) | i
CCNc1nc(C)c(C(=O)N2CCC3(CC2)C(=O)N(C)c2ccccc23)s1 | i
Cc1cc(C)cc(NC(=O)c2ccccc2C)c1 | i
COc1ccc(Oc2ccc(N)cc2)cc1 | 39.0%*
C[C@@H]1O[C@@H](O[C@@H]2[C@@H](O)[C@H](OCCc3ccc(O)c(O)c3)O[C@H](CO[C@@H]3OC[C@](O)(CO)[C@H]3O)[C@H]2OC(=O)/C=C/c2ccc(O)c(O)c2)[C@H](O)[C@H](O)[C@H]1O | i
COc1ccc(Nc2nc(Nc3ccc(OC)cc3)c([N+](=O)[O-])cc2[N+](=O)[O-])cc1 | i
CCOC(=O)c1cc(-c2cccc(Br)c2)no1 | i
Cc1nn(-c2ccccc2)c2c1C(c1cccnc1)C(C#N)=C(N)O2 (stereo not drawn) | i
NC1(C(=O)NCCC2CN(Cc3ccco3)CCO2)CCCC1 (stereo not drawn) | i
CN(C)c1ncn(Cc2c(Cl)cccc2Cl)c2ncnc1-2 | i
CC1=NN(c2ccccc2)C(=O)C1C(=O)c1ccc(F)cc1 (stereo not drawn) | 37.0%*
CNC(=O)[C@@H]1C[C@@H](N)CN1C(=O)c1ccc2scnc2c1 | i
Cc1ccc(-n2nc3c(c2NC(=O)c2cccs2)CSC3)c(C)c1 | i
CCN(CC)CCNC(=O)c1cc2cc3cc(OC)ccc3nc2s1 | i
CCSc1nc(-c2ccccc2)ccc1C#N | i
COc1cccc(N2C(=O)CC(Nc3ccc(N4CCOCC4)cc3)C2=O)c1 (stereo not drawn) | 47.0%*
O[C@@H]1C[C@@H](c2nc(-c3ccc(F)cc3)no2)N(Cc2ccc(OC(F)(F)F)cc2)C1 | 53.0%*
SMILES | ST2 IL33 inh
CCc1nc(C)c(C(=O)N2CC[C@@H](c3sccc3C)[C@H](O)C2)o1 | i
O=C(c1csc2c1CCCC2)N1CCCC(CNS(=O)(=O)c2cccs2)C1 (stereo not drawn) | i
COc1ccc(-n2ncc3c(N4CCN(c5ccc(F)cc5)CC4)ncnc32)cc1 | i
CC(=O)NC(=O)c1cc2cc(Br)ccc2oc1=Nc1cccc(C#N)c1 | 33.0%*
COCCC1CN(Cc2ccc(S(C)(=O)=O)cc2)CCO1 (stereo not drawn) | i
Cc1nnc(-c2ccccc2-c2cccc(CN3CCOCC3)c2)o1 | i
COc1ccc(S(=O)(=O)N(C)C2CCCCC2)cc1 | i
O=[N+]([O-])c1cc2c(cc1CN1CCN(c3cccc(Cl)c3)CC1)OCO2 | 36.0%*
COc1ccc(/C=C2/C(=O)N(c3ccc(Cl)c(Cl)c3)N=C2C)cc1Br | i
[O-][n+]1c2ccccc2[n+]([O-])c2cc(O)ccc21 | 35.0%*
COc1ccc(C2Oc3c(Br)cc(Br)cc3C=C2[N+](=O)[O-])cc1OC (stereo not drawn) | 56.0%*
Oc1c(C=Nc2ccc(F)cc2)[nH]c2ccc(Br)c(Cl)c12 | 30.0%*
CCc1ccc(S(=O)(=O)N2CCN(c3nc(C)cc(N4CCOCC4)n3)CC2)cc1 | i
Cc1nc(CC(=O)N(Cc2cccnc2)Cc2cccnc2)cs1 | i
COc1cc2c(cc1OC)C(C(=O)Nc1cccc(Cl)c1)C(c1ccccc1F)N(C)C2=O (stereo not drawn) | i
Cn1c(CN2CC[C@H](c3nnc(C(C)(C)C)o3)C2)nc2ccccc21 | i
C=CCc1cccc(C=Nc2ccc(Br)cc2)c1O | 39.0%*
CCN(CC)S(=O)(=O)c1cc(C(=O)Nc2ccc(Br)cc2)ccc1Cl | i
COc1cc(/C=C2\Sc3ccccc3C2=O)cc([N+](=O)[O-])c1O | 30.0%*
CCOC(=O)c1ccc2[nH]cc(C(=O)c3ccc(C)cc3)c(=O)c2c1 | i
O=C(CCCOc1ccc(Cl)cc1Cl)Nc1ncc([N+](=O)[O-])s1 | i
COc1ccc(/C=C2\N=C(c3ccc(-c4ccccc4)cc3)OC2=O)cc1 | i
Cn1c(=O)cc(SCC(=O)NC2CCCC2)c2ccccc21 | i
O=C(Nc1c(C(=O)Nc2cccc(F)c2)oc2ccccc12)c1ccc(F)cc1 | i
CCOC(=O)C1(CCCc2ccccc2)CCCN(C(=O)c2c(C)noc2C)C1 (stereo not drawn) | i
SMILES | ST2 IL33 inh
CN(Cc1ccccc1)S(=O)(=O)c1ccc(C(=O)Nc2nnc(-c3ccc(F)cc3)o2)cc1 | i
Cc1ccc(OCC(O)CNC(C)(C)C)cc1C (stereo not drawn) | i
Cn1cc(C(=O)N2CCN(C3CCCCC3)CC2)c2c3ccccc3n(C)c2c1=O | i
O=S(=O)(Cc1noc([C@@H]2C[C@@H](O)CN2CC2CC2)n1)c1ccc(F)cc1 | i
O=[N+]([O-])c1ccc(S(=O)(=O)Nc2ccccc2)cc1 | i
Cc1cc2nc(Cc3cccc(F)c3)c(=O)n(C)c2cc1C | i
CC(C)NC(=O)N1CCC(Cn2cc(CN(C)CCO)nn2)CC1 | i
C/C=C/c1ccc(OCc2ccccc2)c(OC)c1 | i
Cc1ccc(NC(=O)COc2ccc(Cl)cc2)c([N+](=O)[O-])c1 | i
Cc1cc(CC(C)NC(=O)c2cnc(-c3cccnc3)nc2)n[nH]1 (stereo not drawn) | i
COc1ccc(Cl)cc1N1C(=O)c2c(C)nc3ccccc3c2C1=O | 31.0%*
COc1ccc(NC(=O)c2oc3ccccc3c2NC(=O)C2CCCC2)c(OC)c1 | i
O=c1c2ccccc2nc(/C=C/c2ccccc2)n1Cc1ccccc1 | i
CCn1c(C2CCCN(Cc3ccc(-n4cncn4)cc3)C2)nn(C)c1=O (stereo not drawn) | i
COc1cccc(C(=O)Nc2c3c(nn2C(C)(C)C)CS(=O)C3)c1 (stereo not drawn) | i
O=C(Nc1cccc(Cl)c1)c1ccc(Cl)c(Cl)c1 | i
O=C(Nc1ccccc1)N[C@H]1C[C@H]2C(=O)NC[C@@H](CCC(=O)N3CCN(c4ccccn4)CC3)N2C1 | i
CNC(=O)C(C)N(C)Cc1nnc(CC2CCNCC2)n1-c1ccccc1 (stereo not drawn) | 30.0%*
COc1ccc(CC2CN(C(=O)Cc3noc4ccccc34)CCO2)cc1 (stereo not drawn) | i
O=C(Nc1ccc2nn(-c3ccc(Cl)cc3)nc2c1)c1cccc(F)c1 | i
CCc1ccc(S(=O)(=O)N2CCCN(S(=O)(=O)c3ccc(CC)cc3)CC2)cc1 | i
Cc1ccc(N2CC(NC(=O)c3cccc(Br)c3)CC2=O)cc1 (stereo not drawn) | i
CS(=O)(=O)c1ccc(CN2C[C@H](O)C[C@H]2c2nc(-c3ccc(C(F)(F)F)cc3)no2)cc1 | i
CC1(C2CCC(=O)O2)CC(=O)c2c(O)cc(CO)cc2O1 (stereo not drawn) | 30.0%*
